A number with no mark means an inactive call. Records with an inconclusive call do not appear. Active and inactive are the calls of the source. Calls come from the whole dose curve; as a rule, active = well fitted curve in the direction sought with a large enough effect; inconclusive = small, poorly fitted or top-dose-only effect, or another doubt; inactive = no such curve, though single readings can be large; an effect the other way counts as inactive or inconclusive.

For test [1], the target named is Glutathione peroxidase 1 (Homo sapiens) (UniProt P07203). The experiment in a line: Primary qHTS Assay for Inhibitors of Recombinant Selenoprotein Glutathione Peroxidase 1 (GPX1) (AID 1845191). For activity, negative = inhibition: % is set by controls: 0 for no effect and ±100 for the full control effect. Note: nearly all actives have a fitted effect of over 65% in size. A digest of the protocol: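 Recombinant GPX1 (10 nM final) was preincubated with compound for 30 min at room temperature, then reacted with 1 mM GSH, 0.5 mM CHP, 0.5 mM NADPH and 100 nM glutathione reductase; NADPH fluorescence (340/450 nm) was read at 0 and 15 min.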
Glutathione peroxidase 1 (Homo sapiens), sequence (P07203 whole entry, looked up): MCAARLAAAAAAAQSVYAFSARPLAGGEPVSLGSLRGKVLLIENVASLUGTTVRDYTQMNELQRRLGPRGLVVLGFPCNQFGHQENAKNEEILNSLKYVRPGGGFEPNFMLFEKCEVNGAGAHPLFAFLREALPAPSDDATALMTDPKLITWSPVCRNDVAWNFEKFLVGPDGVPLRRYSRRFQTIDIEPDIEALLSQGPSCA

Test [2] concerns the target Phospholipid hydroperoxide glutathione peroxidase GPX4 (Homo sapiens) (UniProt P36969). The test can be described thus: Primary qHTS Assay for Inhibitors of Recombinant Selenoprotein Glutathione Peroxidase 4 (GPX4) (AID 1845192). Note: nearly all actives have a fitted effect of over 65% in size. A digest of the protocol:
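GR-coupled readout: 100 nM GR, 1 mM GSH, 0.5 mM NADPH; NADPH fluorescence (ex 340/em 450 nm) read at t=0 and after 15 min RT. GPX4 200 nM, preincubated 30 min with compound; substrate 0.5 mM CHP.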
(In qHTS, concentration-response curves come from the screen itself.)

Test [3] concerns the target Luciferin 4-monooxygenase (Photinus pyralis) (UniProt P08659). The experiment in a line: Primary firefly luciferase (FLuc) qHTS assay for identification of artifact compounds. (AID 1845220). Note: nearly all actives have a fitted effect of over 60% in size. Note: potency is the fitted concentration of half-maximal effect. The method, boiled down: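 qHTS, 15 min compound preincubation with substrate (10 uM luciferin, 10 uM ATP) at RT, then 10 nM FLuc; 5 min; luminescence; % inhibition vs no-enzyme/DMSO controls, 4-parameter Hill fit.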

Test [4] can be described thus: Primary fluorescence-based thiol-reactive (MSTI) qHTS assay for identification of artifact compounds. (AID 1845221).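 For activity change, negative = thiol reactive: series mostly up to about 54 µM; thiol-reactive compounds lower the probe fluorescence signal.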 Note: nearly all actives have a fitted effect of over 65% in size. Note: potency is the fitted concentration of half-maximal effect. The method, boiled down:
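Reactivity toward the thiol probe MSTI (4 uM) is scored by fluorescence at Ex/Em 525/598 nm after 1 h at room temperature. Acetyl-MSTI and MSTI define the activity scale.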

In test [5] the test system is Nanoluciferase (engineered Oplophorus gracilirostris luciferase). The experiment in a line: Primary Nanoluciferase (NLuc) qHTS assay for identification of artifact compounds. (AID 1845222).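 Note: series mostly up to about 54 µM; 0% = DMSO and -100% = no enzyme.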 The method, boiled down: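 Luminescence read-out of secreted NLuc in S16 cell conditioned medium (1:55); compounds tested with 15 min RT preincubation, then Nano-Glo substrate 1:100, 5 min. % inhibition vs no-enzyme and DMSO controls, 4-parameter Hill fit.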

Test [6] in a line: Primary redox qHTS assay for identification of artifact compounds. (AID 1845223).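 Note: 0% = DMSO and 100% = reference compound.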 A digest of the protocol:
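Amplex Red (25 uM) and HRP (250 mU/mL) in HBSS, with compounds for 15 min, then 250 uM DTT for 30 min, room temperature, dark. Fluorescence 525/598 nm read; normalized to DMSO and 10 uM DA3003; Hill fit.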

Phospholipid hydroperoxide glutathione peroxidase GPX4 (Homo sapiens), sequence (P36969 whole entry, looked up): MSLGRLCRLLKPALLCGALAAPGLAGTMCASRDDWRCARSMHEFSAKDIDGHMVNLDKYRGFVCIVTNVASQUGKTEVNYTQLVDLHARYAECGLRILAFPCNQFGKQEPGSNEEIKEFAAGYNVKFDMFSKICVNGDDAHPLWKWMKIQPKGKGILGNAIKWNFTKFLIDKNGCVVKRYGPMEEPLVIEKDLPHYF

With `CC1CCC23COC(=O)C2=CC(O)CC3C1(C)CCc1ccoc1` (stereo unspecified), the Potency result in test [1], in test [2], in test [3], in test [4], in test [5] and in test [6] was “inactive” each time.
With `C=C1C(O)CC2C(C(=O)O)=COC(OC3OC(CO)C(O)C(O)C3OC(=O)/C=C\c3ccc(O)cc3)C12` (stereo unspecified), the Potency result in test [1], in test [2], in test [3], in test [5] and in test [6] was “inactive” throughout. Besides, the Potency in test [4] is 4.62 µM (active).
Take `CC(C)=C1C[C@@]2(C)C(=CC1=O)CC[C@@H](O)[C@@H]2C`: the Potency result in test [1], in test [2], in test [3], in test [4], in test [5] and in test [6] was “inactive” each time.
For the molecule `CC(C)C(O)(CO)CCO[C@@H]1O[C@H](CO[C@H]2OC[C@](O)(CO)[C@H]2O)[C@@H](O)[C@H](O)[C@H]1O` (stereo partly specified), the Potency entry in test [1], in test [2], in test [3], in test [4], in test [5] and in test [6] was “inactive” in each case.
Consider `C[C@@H]1O[C@@H](O[C@H]2[C@@H]3C=CO[C@@H](O[C@@H]4O[C@H](CO)[C@@H](O)[C@H](O)[C@H]4O)[C@@H]3[C@@]3(CO)O[C@@H]23)[C@H](O)[C@H](OC(=O)/C=C/c2ccc(O)c(O)c2)[C@H]1O`, for which the Potency result in test [1], in test [2], in test [3], in test [5] and in test [6] was “inactive” in each case. Also, the Potency in test [4] is 0.562 µM (active).
As to `CC(=O)OCC1OC(O[C@H]2CC[C@@]3(C)C(CC[C@]4(C)C3CC=C3[C@@H]5CC(C)(C)CC[C@]5(C(=O)O)CC[C@]34C)[C@]2(C)CO)C(O)C(O)C1OC1OC(C)C(O)C(OC2OCC(O)C(O)C2O)C1O` (stereo partly specified), the Potency result in test [1] and in test [2] was “inactive” each time. In addition, the outcome in test [3] was “inactive [at 11.6 µM]”. In test [4], the activity change, negative = thiol reactive is 307% [at 11.5 µM]. In addition, in test [5], the activity, negative = inhibition is 3.41% [at 11.6 µM]. The redox activity (% of DA3003) in test [6] is -4.45% [at 11.5 µM].
`COc1cc(CCCO)ccc1O[C@@H]1O[C@H](CO)[C@@H](O)[C@H](O)[C@H]1O`: the Potency result in test [1], in test [2], in test [3], in test [5] and in test [6] was “inactive” in each case. For the same molecule, the Potency in test [4] is 16.5 µM (active).
Consider `C/C=C1/C[N+](C)([O-])C2Cc3c([nH]c4ccccc34)C(=O)CC1C2C(=O)OC` (stereo unspecified), for which the Potency result in test [1], in test [2], in test [3], in test [4], in test [5] and in test [6] was “inactive” each time.
Consider `CC1(C)C2CC[C@@]34CC(CC[C@H]3[C@]2(C)CC[C@@H]1O[C@@H]1O[C@H](CO)[C@@H](O)[C@H](O)[C@H]1O)[C@](C)(O)C4` (stereo partly specified), for which the Potency result in test [1], in test [2], in test [3], in test [4], in test [5] and in test [6] was “inactive” each time.
`C/C=C1/[C@H](O[C@@H]2O[C@H](CO)[C@@H](O)[C@H](O)[C@H]2O)OC=C(C(=O)OC)[C@H]1CC(=O)OCCc1ccc(O)c(O)c1`: the Potency result in test [1], in test [2], in test [3], in test [5] and in test [6] was “inactive” throughout. For the same molecule, in test [4], the Potency is 2.07 µM (active).
`C=C1C(=O)OC2CC(COC(=O)C(C)C)=C(C(C)CCCOC(C)=O)[C@@H](OC(C)=O)C12` (stereo partly specified): the Potency result in test [1], in test [2], in test [3], in test [4], in test [5] and in test [6] was “inactive” in each case.
On to `CCC(C)C(N)C(=O)NCCN1CCOCC1` (stereo unspecified), for which the Potency result in test [1], in test [2], in test [3], in test [4], in test [5] and in test [6] was “inactive” throughout.
On to `CC(=O)NC(C(=O)OC1CCC(C)(C)C2CC=C3C(=O)OCC3C12C)C(C)C` (stereo unspecified), for which the Potency result in test [1], in test [2], in test [3], in test [4], in test [5] and in test [6] was “inactive” in each case.
For the molecule `Oc1ccccc1-c1cc(-c2ccccc2F)[nH]n1`, the Potency result in test [1], in test [2], in test [4], in test [5] and in test [6] was “inactive” throughout. Moreover, the Potency in test [3] was 1.69 µM (active).
Consider `O=C(O)c1ccc(NC(=O)[C@H](CC2CCCC2)n2cnc(C(F)(F)F)c2)nc1`, for which the Potency entry in test [1], in test [2], in test [3], in test [4], in test [5] and in test [6] was “inactive” in each case.
Take `CC1CCC2(NC1)OC1C(O)C3C4CCC5CC(O[C@@H]6O[C@H](CO)[C@@H](O)[C@H](O)[C@H]6O[C@@H]6O[C@@H](C)[C@H](O)[C@@H](O)[C@H]6O)CCC5(C)C4CCC3(C)C1C2C` (stereo partly specified): the Potency result in test [1], in test [2], in test [3], in test [4], in test [5] and in test [6] was “inactive” in each case.
`COc1cc(Nc2nc3c(s2)CCCC3c2ccccc2)ccc1-n1cnc(C)c1` (stereo unspecified): the Potency entry in test [1] and in test [2] was “inactive” throughout. The outcome in test [3] was “inactive [at 11.6 µM]”. Moreover, the activity change, negative = thiol reactive in test [4] was -6.96% [at 11.5 µM]. Moreover, in test [5], the activity, negative = inhibition was 4.88% [at 11.6 µM]. Moreover, in test [6], the redox activity (% of DA3003) is -0.384% [at 11.5 µM].
Consider `CC(CCc1ccc(O)cc1)O[C@@H]1O[C@H](CO[C@@H]2OC(CO)[C@H](O)[C@H]2O)[C@@H](O)[C@H](O)[C@H]1O` (stereo partly specified), for which the Potency result in test [1], in test [2], in test [3], in test [4], in test [5] and in test [6] was “inactive” throughout.
Consider `OC[C@H]1O[C@@H](O[C@H]2[C@H](O)[C@@H](CO)O[C@@H](OCc3ccccc3)[C@@H]2O[C@@H]2OC[C@](O)(CO)[C@H]2O)[C@H](O)[C@@H](O)[C@@H]1O`, for which the Potency result in test [1], in test [2], in test [3], in test [4], in test [5] and in test [6] was “inactive” in each case.
Regarding `CCC[C@H](N[C@@H](C)C(=O)N1[C@H](C(=O)O)C[C@@H]2CCCC[C@@H]21)C(=O)O`, the Potency entry in test [1], in test [2], in test [3], in test [4], in test [5] and in test [6] was “inactive” each time.
For `OC[C@H]1O[C@@H](OCCc2ccccc2)[C@H](O[C@@H]2OC[C@@H](O)[C@H](O)[C@H]2O)[C@@H](O)[C@@H]1O`, the Potency entry in test [1], in test [2], in test [3], in test [5] and in test [6] was “inactive” throughout. In test [4], the Potency is 4.12 µM (active).

These data come from PubChem BioAssay (NCATS).
